Active and inactive are the calls of the source. The calls were made as follows: active = hit-call score of the fitted dose curve at least 0.9, where 1 is the maximum; inactive = score below 0.9.

As usually defined, the AC50 is the concentration at which the activity in the assay is half-maximal.

Read-out in the test: Vascular cell adhesion molecule 1 (VCAM1), VCAM1 (gene 7412)
As to the kind of experiment: BSK_hDFCGF_VCAM1: BioMAP Diversity Plus: hDFCGF Assay for Vascular cell adhesion molecule 1 (VCAM1) Biomarker Activity (AID 2283065). The note with it: primary human foreskin fibroblasts; actives raise or lower the signal. On the procedure:
BSK_hDFCGF is a cell-based, multiplexed-readout assay that uses foreskin fibroblast, a human skin primary cell, with measurements taken at 24 hours after chemical dosing in a 96-well plate.BSK_hDFCGF_VCAM1 is an assay component measured in the BSK_hDFCGF assay. It measures VCAM-1 antibody related to regulation of gene expression using ELISA technology.Data from the assay component BSK_hDFCGF_VCAM1 was analyzed into 1 assay endpoint. This assay endpoint, BSK_hDFCGF_VCAM1, was analyzed with bidirectional fitting relative to DMSO as the negative control and baseline of activity. Using a type of binding reporter, gain or loss-of-signal activity can be used to understand changes in the signaling as they relate to the gene VCAM1. Furthermore, this assay endpoint can be referred to as a primary readout, because this assay has produced multiple assay endpoints where this one serves a signaling function. To generalize the intended target to other relatable targets, this assay endpoint is annotated to the cell adhesion molecules intended target family, where the subfamily is Immunoglobulin CAM.
The levels of cell surface (or secreted, indicated by the prefix "s") biomarker endpoints were measured by ELISA. Overt cytotoxicity to cells in confluent adherent cultures (all systems other than the BT system) was assessed by measuring total protein levels using sulforhodamine B (SRB) staining in parallel cultures at the time of biomarker measurements, indicated as SRB endpoints. For proliferation assays for adherent cell types, individual cell types are cultured at sub-confluence and relative cell numbers quantified by SRB staining at time points optimized for each system (48 h: 3C and CASM3C systems; 72 h: BT and HDF3CGF systems; 96 h: SAg system). SRB was performed by staining cells with 0.1% SRB after fixation with 10% TCA and reading wells at 560 nm.Viability and proliferation of PBMC (T cells) was quantified by Alamar Blue reduction for the SAg and BT systems. For PBMC viability (referred to as PBMC Cytotoxicity within the assay endpoint names), cells were plated (75,000/well in a 96-well plate) and then chemical samples added for 1 h before addition of activators, SEB and TSST-1 (20 ng/mL final concentration each). Cells were incubated for 90 h. Then, Alamar Blue (20 uL/well) (Invitrogen, Cat DAL1100) was added for 6 h, and the plates were read with a fluorescence microplate reader at 546/580 nm (excitation/emission). For PBMC proliferation, cells were plated and activated as above but incubated for only 16 h prior to addition of Alamar Blue. Plates were read after 6 h.
Consider `Oc1ccc2ccc3cccc4ccc1c2c34`, for which the AC50 is 8.34 µM (active).

Regarding `CCCSC(=O)N(CCC)CCC`, the outcome was inactive.

`C1=Cc2cccc3cccc1c23`: the outcome was inactive.

With `CCCCCOC(=O)c1ccccc1C(=O)OCCCCC`, the AC50 was 4.45 µM (active).

Turning to `O=Cc1ccco1`, the outcome was inactive.

Consider `O=C(Nc1ccccc1)c1ccccc1I`, for which the result was inactive.

`Nc1ccc(Cl)cc1N`: the AC50 is 9.2 µM (active).

In the case of `OCCCl`, the outcome was inactive.

Take `Nc1cc(Cl)cc(C(=O)O)c1Cl`: the outcome was inactive.

In the case of `O=P(OCCCl)(OCCCl)OCCCl`, the outcome was inactive.

As to `CCN(CC)N=O`, the outcome was inactive.

`C[N+](C)(C)CC1CO1` (stereo not given): the result was inactive.

Take `[O-][Cl+]O`: the result was inactive.

In the case of `OCCCBr`, the result was inactive.

Consider `c1ccc(C2CO2)cc1` (stereo not given), for which the outcome was inactive.

With `CS(=O)(=O)NC(=O)c1cc(Oc2ccc(C(F)(F)F)cc2Cl)ccc1[N+](=O)[O-]`, the result was inactive.

In the case of `CCC[CH2][Sn]([Cl])([CH2]CCC)[CH2]CCC`, the AC50 was 0.148 µM (active).

In the case of `CCC(C)c1ccc(O)cc1` (stereo not given), the outcome was inactive.

`CC(C)(O)c1cnn2c(-c3ccc(F)c(-c4c(F)cccc4C#N)c3)cnc2n1`: the outcome was inactive.

`CC(C)COC(=O)c1ccccc1C(=O)OCC(C)C`: the AC50 is 20 µM (active).

As for `CN(C)[C@@H]1C(=O)C(C(N)=O)=C(O)[C@@]2(O)C(=O)C3=C(O)c4c(O)cccc4[C@@](C)(O)[C@H]3C[C@@H]12`, the outcome was inactive.

On to `ClCCOCCCl`, for which the outcome was inactive.

Take `CN(C)c1ccccc1`: the result was inactive.

For `c1ccc2c(c1)oc1ccccc12`, the result was inactive.

Take `CCN(CC)CCO`: the outcome was inactive.

As for `Clc1ccc(C(c2ccc(Cl)cc2)C(Cl)(Cl)Cl)cc1`, the AC50 was 9.94 µM (active).

Take `COC(=O)Nc1nc2ccccc2[nH]1`: the result was inactive.

Regarding `CCOC(=O)[C@]1(c2ccccc2)Oc2ccccc2[C@@H]1N`, the AC50 is 36.6 µM (active).

Consider `O=[N+]([O-])C(Br)(CO)CO`, for which the AC50 was 26.7 µM (active).

Regarding `COc1cc(C=O)cc2c1[C@H](COC(N)=O)[C@]1(OC(C)=O)ON2C[C@H]2[C@@H]1N2C(C)=O`, the AC50 is 1 µM (active).

Turning to `CC(O)CCO` (stereo not given), the outcome was inactive.

On to `c1ccc(N=Nc2ccccc2)cc1`, for which the result was inactive.

As for `CCCCCCCCCCCCCN1CC(C)OC(C)C1` (stereo not given), the outcome was inactive.

Turning to `O=C1CCCO1`, the outcome was inactive.

With `Nc1ccc([N+](=O)[O-])cc1`, the result was inactive.

On to `O=C(O)C1C2CCC(O2)C1C(=O)O` (stereo not given), for which the AC50 was 18.6 µM (active).

With `CCCCCCCCOC(=O)c1ccc(C(=O)OCCCCCCCC)c(C(=O)OCCCCCCCC)c1`, the result was inactive.

As to `Nc1ccc(Oc2ccc(N)cc2)cc1`, the outcome was inactive.

Take `CCC12COCN1COC2`: the outcome was inactive.

For the compound `OCCOCCO`, the outcome was inactive.

The record behind these values is PubChem BioAssay (EPA / NIEHS).
